In PubChem BioAssay AID2533 (National Center for Advancing Translational Sciences (NCATS), 2010):
Inconclusive results are not listed. Unmarked numbers belong to inactive results. Active and inactive are the calls of the source. Calls follow the shape of the dose curve; as a rule, active = well fitted activation curve with a large enough effect; inconclusive = small, poorly fitted or top-dose-only effect; inactive = flat fitted curve, though single readings scatter.

target: Pyruvate kinase PKM (Homo sapiens) (UniProt P14618); assay: Confirmation Concentration-Response Assay for Activators of Human Muscle isoform 2 Pyruvate Kinase: for Probe SAR; settings: purified PKM2, ATP generation, Kinase-Glo luminescence; series mostly up to 57.5 µM; activity change, positive = activation: at the top concentration; also: nearly all actives have a fitted effect of over 60% in size; as to activity change, positive = activation: % of control where 0% means no effect
Sequence (P14618 whole entry, looked up, canonical isoform): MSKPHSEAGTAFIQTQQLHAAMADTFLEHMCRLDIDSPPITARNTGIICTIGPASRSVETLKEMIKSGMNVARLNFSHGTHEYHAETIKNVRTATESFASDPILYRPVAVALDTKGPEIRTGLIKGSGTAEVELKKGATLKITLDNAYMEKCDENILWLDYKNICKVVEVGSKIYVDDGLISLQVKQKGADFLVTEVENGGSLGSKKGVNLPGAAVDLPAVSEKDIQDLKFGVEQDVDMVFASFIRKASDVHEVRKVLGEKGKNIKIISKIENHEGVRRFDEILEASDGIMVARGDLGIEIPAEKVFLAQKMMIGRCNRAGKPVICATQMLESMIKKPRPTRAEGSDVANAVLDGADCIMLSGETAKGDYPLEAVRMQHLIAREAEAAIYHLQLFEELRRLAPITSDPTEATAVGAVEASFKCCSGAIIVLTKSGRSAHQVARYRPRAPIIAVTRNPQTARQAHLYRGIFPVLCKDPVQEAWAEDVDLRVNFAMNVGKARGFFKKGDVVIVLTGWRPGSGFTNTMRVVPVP
Source text: NIH Chemical Genomics Center [NCGC]
Matthew G. Vander Heiden, M.D., Ph.D. [Harvard Medical School, 77 Avenue Louis Pasteur, Boston, MA 02115]
Human pyruvate kinase muscle 2 (hPK-M2) enzyme was supplied as a highly purified (>95% pure) preparation from Harvard Medical School and assayed for its ability to generate ATP from ADP using phosphoenolpyruvate (PEP) as a substrate. ATP generation was detected in a coupled reaction by luciferase-mediated luminescence, an ATP-dependent process. […] The enzyme was assayed at an intermediate level of activity to screen for both inhibitors and activators.
NCGC Assay Protocol Summary:
Three uL of substrate mix (at r.t.) in assay buffer (50 mM Imidazole pH7.2, 50 mM KCl, 7 mM MgCl2, 0.01% Tween 20, 0.05% BSA) was dispensed into white solid bottom 1,536 well microtiter plates so that the final concentrations of substrates in the assay were 0.1 mM ADP and 0.5 mM PEP. 23 nL of compound were delivered by a pin tool and 1 uL of enzyme mix (final concentration of 0.1 nM) in assay buffer (4 degree Celsius) was added. Plates were incubated at room temperature for 1 hour. Two uL of detection mix (Kinase-Glo, Promega; at 4 degree Celsius protected from light) was added and luminescence read by a ViewLux (Perkin Elmer) at 1 second exposure/plate. Data were normalized to the uninhibited (column 3) and AC100 inhibition (no enzyme in column 2). To monitor activation, the first column contained a titration of the activator, NCGC00031955-03 (16-point 1:2 dilutions in duplicate starting at 57 uM) and the first 16 rows of column 4 contained 57 uM of NCGC00031955-03.
Potency is read from the fitted curve at half-maximal effect.

Structure (SMILES) | Potency | activity change, positive = activation [%]
Cc1ccc(NS(=O)(=O)c2ccc3c(c2)CCC(=O)N3)cc1F | 0.517 µM (active) | –
Cc1ccc2nc(-c3ccc(C)o3)c(Nc3ccc4c(c3)OCO4)n2c1 | – | 29.7
Cc1ccc(NS(=O)(=O)c2ccc(N3CCCC3=O)cc2)cc1C | – | 18.2
CC(=O)Nc1cccc(S(=O)(=O)N2CCCN(S(=O)(=O)c3ccc4c(c3)OCCO4)CC2)c1 | 1.3 µM (active) | –
Cc1ccc(Nc2c(-c3ccc(C)o3)nc3cccc(C)n23)cc1 | – | 22.8
O=S1(=O)N=C(Oc2cccc3ccccc23)c2ccccc21 | – | -1.77
Cc1cccc(NS(=O)(=O)c2ccc3c(c2)CCC(=O)N3)c1 | 1.83 µM (active) | –
Cc1ccc(NS(=O)(=O)c2cc3c(cc2C)NC(=O)CO3)cc1C | 0.58 µM (active) | –
O=S1(=O)N=C(Oc2ccccc2F)c2ccccc21 | – | 12
O=C1c2ccccc2C(=O)N1c1ccc(O)cc1 | – | 11.8
Cc1ccc(NS(=O)(=O)c2cc3c(cc2/C=C/c2ccccc2)NC(=O)CO3)cc1C | – | 19.8
O=S1(=O)N=C(Oc2ccccc2)c2ccccc21 | – | 10.6
COc1ccc(NS(=O)(=O)c2ccccc2)cc1NS(=O)(=O)c1ccccc1 | – | 24.3
CSc1cc2c(s1)c1cnn(Cc3cccc(O)c3)c(=O)c1n2C | 0.0411 µM (active) | –
COc1cc(F)c(S(=O)(=O)N2CCN(S(=O)(=O)c3cccc(NC(C)=O)c3)CC2)c(F)c1 | 3.26 µM (active) | –
Cc1ccc(-c2nc3cnccn3c2Nc2ccc(C(C)C)cc2)o1 | – | 24.6
N#Cc1cccc(OC2=NS(=O)(=O)c3ccccc32)c1 | – | 6.14
Cc1ccc(C)c(NC2=NS(=O)(=O)c3ccccc32)c1 | – | 11.5
O=C1CCc2cc(S(=O)(=O)Nc3ccc(Cl)cc3)ccc2N1 | 2.06 µM (active) | –
Cc1ccc(NS(=O)(=O)c2ccc(F)cc2)cc1C | 25.9 µM (active) | –

Structure (SMILES) | Potency | activity change, positive = activation [%]
Cc1ccc(Nc2c(-c3ccsc3)nc3c(C)cccn23)cc1 | – | 14.9
Cc1ccc(NS(=O)(=O)c2ccc3c(c2)CCC(=O)N3)cc1Cl | 0.326 µM (active) | –
Cc1ccc(NS(=O)(=O)c2ccc3c(c2)CCC(=O)N3)cc1 | 5.8 µM (active) | –
Cc1ccn2c(NCc3ccco3)c(-c3ccccc3)nc2c1 | – | -5.8
O=C1c2ccccc2C(=O)N1c1cccc2ccncc12 | – | 5.86
O=C(O)c1ccccc1SC1=NS(=O)(=O)c2ccccc21 | 32.6 µM [inhibitor] (active) | –
N#Cc1ccccc1OC1=NS(=O)(=O)c2ccccc21 | – | 5.45
Cc1ccc2nc(-c3ccc(C)o3)c(Nc3ccccc3)n2c1 | – | 5.7
O=C1CCc2cc(S(=O)(=O)Nc3ccc4ccccc4c3)ccc2N1 | 5.17 µM (active) | –
O=S1(=O)N=C(Oc2ccccc2Cl)c2ccccc21 | – | 9.98
Cc1ccc2nc(-c3cccs3)c(Nc3ccccc3)n2c1 | – | 11.6
O=C1CCc2cc(S(=O)(=O)Nc3ccccn3)ccc2N1 | – | 28.5
COc1cc(F)c(S(=O)(=O)N2CCN(S(=O)(=O)c3cccs3)CC2)c(F)c1 | 0.0366 µM (active) | –
O=C1c2ccccc2C(=O)N1Cc1ccccc1 | – | 1.32
Cc1cc(C)n2c(Nc3ccccc3)c(-c3ccc(C)o3)nc2n1 | 16.3 µM (active) | –
CC(=O)Nc1cccc(OC2=NS(=O)(=O)c3ccccc32)c1 | – | 3
COc1cc(F)c(S(=O)(=O)N2CCN(S(=O)(=O)c3ccco3)CC2)c(F)c1 | 0.183 µM (active) | –
O=C1c2ccccc2C(=O)N1Cc1ccccn1 | – | -5.16
O=S1(=O)N=C(Oc2ccc(-c3ccccc3)cc2)c2ccccc21 | – | -3.1
Nc1ccc(S(=O)(=O)N2CCCN(S(=O)(=O)c3ccc4c(c3)OCCO4)CC2)cc1 | 1.03 µM (active) | –
